From paper PMC7862700, “An all-to-all approach to the identification of sequence-specific readers for epigenetic DNA modifications on cytosine” come the findings set out here.

What all share (experiment): DAPPL (digital affinity profiling via proximity ligation, sequencing); 10 mM Tris-HCl pH 7.5, 50 mM NaCl, 1 mM DTT, 4% glycerol, room temperature, 30 min; GST-TFs on glutathione beads, 16-mer random dsDNA library, 0.1% formaldehyde crosslink after washing; high values mean tight binding
In one assay the target is T1, FLI1 (Homo sapiens, UniProt Q01543 1-452).
T1 sequence: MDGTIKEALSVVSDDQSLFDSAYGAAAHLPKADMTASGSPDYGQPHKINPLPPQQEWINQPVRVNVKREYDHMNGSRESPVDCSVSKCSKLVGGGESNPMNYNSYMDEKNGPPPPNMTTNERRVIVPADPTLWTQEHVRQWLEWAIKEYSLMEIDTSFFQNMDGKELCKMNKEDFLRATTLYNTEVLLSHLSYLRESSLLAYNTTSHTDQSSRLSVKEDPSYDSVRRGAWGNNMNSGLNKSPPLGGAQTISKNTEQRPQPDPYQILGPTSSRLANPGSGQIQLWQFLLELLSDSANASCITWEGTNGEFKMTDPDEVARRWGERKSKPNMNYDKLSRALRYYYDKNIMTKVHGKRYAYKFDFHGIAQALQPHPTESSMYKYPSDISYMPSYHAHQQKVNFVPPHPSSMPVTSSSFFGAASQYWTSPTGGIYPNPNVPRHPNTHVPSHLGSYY
To be noted: protein: recombinant; tags: N-terminal GST; dsDNA, one strand shown. The method in brief: (§1)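 Sequencing on an Illumina NextSeq500 followed washing, crosslinking with 0.1% formaldehyde, proximity ligation (BsaI/T4 ligase, 1 h, 37 °C) and PCR amplification of pools that had been incubated for 30 min at room temperature with 200 nmole of a random double-stranded 16-mer DNA library in Tris/NaCl/DTT/glycerol buffer. Each pool held DNA-barcoded human transcription factors, expressed in yeast as GST fusions and captured on glutathione beads, plus a tag-only sample. Binding signal is a hexamer's read frequency for a factor divided by its frequency in the tag-only sample.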

Another assay has as its target T2, ELK1 (Homo sapiens, UniProt P19419 1-428).
T2 sequence: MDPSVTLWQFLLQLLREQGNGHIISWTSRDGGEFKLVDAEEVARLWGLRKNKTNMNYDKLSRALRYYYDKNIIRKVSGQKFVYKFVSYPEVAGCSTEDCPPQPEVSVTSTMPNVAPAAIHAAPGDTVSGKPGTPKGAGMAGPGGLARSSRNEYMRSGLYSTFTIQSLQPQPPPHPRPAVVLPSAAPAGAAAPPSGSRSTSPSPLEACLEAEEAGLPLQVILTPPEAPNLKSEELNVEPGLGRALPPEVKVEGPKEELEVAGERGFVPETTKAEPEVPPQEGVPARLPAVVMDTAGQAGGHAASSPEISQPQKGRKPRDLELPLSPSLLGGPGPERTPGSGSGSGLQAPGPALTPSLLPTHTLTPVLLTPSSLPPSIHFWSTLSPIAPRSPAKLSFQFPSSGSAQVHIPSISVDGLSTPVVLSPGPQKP
To be noted: protein: recombinant; tags: N-terminal GST; dsDNA, one strand shown. The method in brief: as §1

Another assay deals with T3, GABPA (Homo sapiens, UniProt Q06546 1-454).
T3 sequence: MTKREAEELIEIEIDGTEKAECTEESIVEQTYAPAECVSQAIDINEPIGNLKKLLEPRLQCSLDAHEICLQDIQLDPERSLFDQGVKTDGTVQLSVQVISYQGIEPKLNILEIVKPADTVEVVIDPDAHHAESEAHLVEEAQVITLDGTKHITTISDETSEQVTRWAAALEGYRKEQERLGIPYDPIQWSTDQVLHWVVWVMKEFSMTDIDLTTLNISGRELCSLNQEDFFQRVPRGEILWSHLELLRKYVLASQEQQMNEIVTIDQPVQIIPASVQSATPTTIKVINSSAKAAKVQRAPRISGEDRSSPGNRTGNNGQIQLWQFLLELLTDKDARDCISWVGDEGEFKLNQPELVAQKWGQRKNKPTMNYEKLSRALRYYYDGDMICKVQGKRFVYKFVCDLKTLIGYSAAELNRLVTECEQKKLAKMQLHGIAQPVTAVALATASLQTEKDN
The note with it: protein: recombinant; tags: N-terminal GST; dsDNA, one strand shown. Summed up:
as §1

For a further assay, the target named is ELF1 (Homo sapiens, UniProt P32519 1-619). To be noted: protein: recombinant; tags: N-terminal GST; dsDNA, one strand shown. Summed up: as §1
ELF1, sequence (P32519 whole entry): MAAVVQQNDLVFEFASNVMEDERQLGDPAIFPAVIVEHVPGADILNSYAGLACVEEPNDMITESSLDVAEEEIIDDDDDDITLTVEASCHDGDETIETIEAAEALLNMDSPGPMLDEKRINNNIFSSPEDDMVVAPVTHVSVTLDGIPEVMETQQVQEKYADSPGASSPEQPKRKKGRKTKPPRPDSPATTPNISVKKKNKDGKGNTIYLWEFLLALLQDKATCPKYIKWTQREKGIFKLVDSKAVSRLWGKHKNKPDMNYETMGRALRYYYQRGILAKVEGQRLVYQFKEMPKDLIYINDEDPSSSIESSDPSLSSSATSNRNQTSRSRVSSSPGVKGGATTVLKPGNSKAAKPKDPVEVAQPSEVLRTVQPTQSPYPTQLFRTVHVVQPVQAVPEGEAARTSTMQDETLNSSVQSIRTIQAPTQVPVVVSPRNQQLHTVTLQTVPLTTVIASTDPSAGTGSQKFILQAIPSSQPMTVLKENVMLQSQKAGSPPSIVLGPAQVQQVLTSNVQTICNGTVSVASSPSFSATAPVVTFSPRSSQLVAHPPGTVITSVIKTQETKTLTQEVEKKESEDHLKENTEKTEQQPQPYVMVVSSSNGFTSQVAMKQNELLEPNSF
The next assay has as its target T4, EHF (Homo sapiens, UniProt Q9NZC4 1-300).
T4 sequence: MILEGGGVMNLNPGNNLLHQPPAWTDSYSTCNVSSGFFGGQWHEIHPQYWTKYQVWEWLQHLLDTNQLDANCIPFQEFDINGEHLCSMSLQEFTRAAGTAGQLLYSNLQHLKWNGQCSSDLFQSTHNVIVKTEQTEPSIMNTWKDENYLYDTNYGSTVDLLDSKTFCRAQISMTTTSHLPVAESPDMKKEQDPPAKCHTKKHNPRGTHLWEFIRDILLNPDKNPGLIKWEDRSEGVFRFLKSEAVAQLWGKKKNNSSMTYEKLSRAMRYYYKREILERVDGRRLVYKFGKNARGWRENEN
To be noted: protein: recombinant; tags: N-terminal GST; dsDNA, one strand shown. The method in brief:
as §1

The next assay addresses SPI1 (Homo sapiens, UniProt P17947 1-270). The note with it: protein: recombinant; tags: N-terminal GST; dsDNA, one strand shown. The method in brief:
as §1

In the next assay the target is SPIB (Homo sapiens, UniProt Q01892 1-262). To be noted: protein: recombinant; tags: N-terminal GST; dsDNA, one strand shown. Summed up: as §1
SPIB, sequence (Q01892 whole entry): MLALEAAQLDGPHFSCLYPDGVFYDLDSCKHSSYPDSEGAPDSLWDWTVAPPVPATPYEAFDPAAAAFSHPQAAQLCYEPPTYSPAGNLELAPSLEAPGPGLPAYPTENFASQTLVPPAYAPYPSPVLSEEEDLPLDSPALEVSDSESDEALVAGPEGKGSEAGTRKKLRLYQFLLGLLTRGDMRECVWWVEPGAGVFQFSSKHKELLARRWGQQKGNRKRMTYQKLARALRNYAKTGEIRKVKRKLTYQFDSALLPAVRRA
The target in a further assay is T5, ELK3 (Homo sapiens, UniProt P41970 1-407).
T5 sequence: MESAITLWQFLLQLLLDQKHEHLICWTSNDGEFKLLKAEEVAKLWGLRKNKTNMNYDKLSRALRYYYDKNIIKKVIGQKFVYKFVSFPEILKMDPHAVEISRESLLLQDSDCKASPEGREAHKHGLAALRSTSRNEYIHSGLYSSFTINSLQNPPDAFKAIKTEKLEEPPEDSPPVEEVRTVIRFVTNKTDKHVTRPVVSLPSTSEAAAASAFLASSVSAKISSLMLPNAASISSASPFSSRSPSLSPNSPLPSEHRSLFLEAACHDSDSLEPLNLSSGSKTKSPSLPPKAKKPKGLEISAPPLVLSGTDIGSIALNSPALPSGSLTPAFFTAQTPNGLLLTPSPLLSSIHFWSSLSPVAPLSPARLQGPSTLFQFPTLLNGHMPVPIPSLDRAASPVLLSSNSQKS
To be noted: protein: recombinant; tags: N-terminal GST; dsDNA, one strand shown. Summed up: as §1

A further assay addresses T6, FEV (Homo sapiens, UniProt Q99581 1-238).
T6 sequence: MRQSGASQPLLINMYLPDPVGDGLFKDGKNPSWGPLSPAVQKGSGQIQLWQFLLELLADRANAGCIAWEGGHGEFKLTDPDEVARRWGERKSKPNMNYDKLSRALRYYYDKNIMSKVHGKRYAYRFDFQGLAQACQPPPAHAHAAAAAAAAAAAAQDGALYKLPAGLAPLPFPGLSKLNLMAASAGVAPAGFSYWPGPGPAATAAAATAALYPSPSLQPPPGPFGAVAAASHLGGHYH
To be noted: protein: recombinant; tags: N-terminal GST; dsDNA, one strand shown. Summed up:
as §1

A further assay addresses ETV5 (Homo sapiens, UniProt P41161 1-510). The note with it: protein: recombinant; tags: N-terminal GST; dsDNA, one strand shown. Summed up:
as §1

In another assay the target is HSF1 (Homo sapiens, UniProt Q00613 1-529). The note with it: protein: recombinant; tags: N-terminal GST; chain copies: 3; dsDNA, one strand shown. The method in brief:
as §1

The target of another assay is T7, SPIC (Homo sapiens, UniProt Q8N5J4 1-248).
T7 sequence: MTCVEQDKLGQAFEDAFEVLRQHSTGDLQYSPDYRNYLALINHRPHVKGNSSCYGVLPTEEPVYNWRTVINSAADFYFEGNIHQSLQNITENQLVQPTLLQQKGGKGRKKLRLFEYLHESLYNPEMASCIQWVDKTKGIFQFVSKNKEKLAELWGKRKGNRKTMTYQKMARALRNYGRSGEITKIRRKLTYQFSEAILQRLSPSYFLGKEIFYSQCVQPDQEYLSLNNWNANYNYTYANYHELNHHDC
To be noted: protein: recombinant; tags: N-terminal GST; dsDNA, one strand shown. Summed up: as §1

Another assay addresses ELF4 (Homo sapiens, UniProt Q99607 1-663). The note with it: protein: recombinant; tags: N-terminal GST; dsDNA, one strand shown. The method in brief: as §1
The target in the next assay is T8, ELK4 (Homo sapiens, UniProt P28324-2 1-405).
T8 sequence: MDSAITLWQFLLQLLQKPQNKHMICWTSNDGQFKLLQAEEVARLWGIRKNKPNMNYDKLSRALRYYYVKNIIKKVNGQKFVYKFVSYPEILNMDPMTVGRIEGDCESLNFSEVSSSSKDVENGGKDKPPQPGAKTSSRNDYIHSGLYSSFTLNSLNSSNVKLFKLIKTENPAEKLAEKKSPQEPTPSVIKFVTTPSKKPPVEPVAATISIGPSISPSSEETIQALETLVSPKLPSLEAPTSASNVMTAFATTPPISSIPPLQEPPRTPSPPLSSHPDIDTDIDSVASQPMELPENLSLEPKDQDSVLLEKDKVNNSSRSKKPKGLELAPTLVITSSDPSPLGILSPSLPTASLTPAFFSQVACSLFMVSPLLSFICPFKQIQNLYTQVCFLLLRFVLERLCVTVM
The note with it: protein: recombinant; tags: N-terminal GST; dsDNA, one strand shown. The method in brief:
as §1

For a further assay, the target named is T9, ETV2 (Homo sapiens, UniProt O00321 1-342).
T9 sequence: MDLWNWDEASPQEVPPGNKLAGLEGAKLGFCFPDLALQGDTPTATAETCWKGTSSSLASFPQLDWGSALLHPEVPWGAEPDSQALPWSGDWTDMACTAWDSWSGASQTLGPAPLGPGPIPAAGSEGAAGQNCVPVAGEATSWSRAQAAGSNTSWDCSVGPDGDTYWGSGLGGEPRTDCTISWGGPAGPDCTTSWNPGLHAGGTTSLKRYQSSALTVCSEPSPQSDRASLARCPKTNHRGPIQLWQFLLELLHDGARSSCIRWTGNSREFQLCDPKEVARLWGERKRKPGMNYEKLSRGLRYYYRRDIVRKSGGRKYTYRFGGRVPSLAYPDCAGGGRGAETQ
The note with it: protein: recombinant; tags: N-terminal GST; dsDNA, one strand shown. Summed up: as §1

In the next assay the target is T10, ELF3 (Homo sapiens, UniProt P78545 1-371).
T10 sequence: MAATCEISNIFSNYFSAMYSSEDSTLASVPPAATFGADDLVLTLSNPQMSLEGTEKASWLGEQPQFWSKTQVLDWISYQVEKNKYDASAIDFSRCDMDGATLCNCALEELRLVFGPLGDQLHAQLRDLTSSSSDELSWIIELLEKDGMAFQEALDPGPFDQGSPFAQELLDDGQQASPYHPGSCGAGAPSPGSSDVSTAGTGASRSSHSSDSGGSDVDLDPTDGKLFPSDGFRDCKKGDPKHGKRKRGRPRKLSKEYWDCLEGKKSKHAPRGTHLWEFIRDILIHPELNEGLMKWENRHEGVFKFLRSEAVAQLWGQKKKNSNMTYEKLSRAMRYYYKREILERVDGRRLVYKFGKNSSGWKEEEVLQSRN
To be noted: protein: recombinant; tags: N-terminal GST; dsDNA, one strand shown. The method in brief:
as §1

Another assay addresses CRX (Homo sapiens, UniProt O43186 1-299). To be noted: protein: recombinant; tags: N-terminal GST; dsDNA, one strand shown. Summed up:
as §1

In the next assay the target is ETV1 (Homo sapiens, UniProt P50549 1-477). To be noted: protein: recombinant; tags: N-terminal GST; dsDNA, one strand shown. Summed up: as §1
ETV1, sequence (P50549 whole entry): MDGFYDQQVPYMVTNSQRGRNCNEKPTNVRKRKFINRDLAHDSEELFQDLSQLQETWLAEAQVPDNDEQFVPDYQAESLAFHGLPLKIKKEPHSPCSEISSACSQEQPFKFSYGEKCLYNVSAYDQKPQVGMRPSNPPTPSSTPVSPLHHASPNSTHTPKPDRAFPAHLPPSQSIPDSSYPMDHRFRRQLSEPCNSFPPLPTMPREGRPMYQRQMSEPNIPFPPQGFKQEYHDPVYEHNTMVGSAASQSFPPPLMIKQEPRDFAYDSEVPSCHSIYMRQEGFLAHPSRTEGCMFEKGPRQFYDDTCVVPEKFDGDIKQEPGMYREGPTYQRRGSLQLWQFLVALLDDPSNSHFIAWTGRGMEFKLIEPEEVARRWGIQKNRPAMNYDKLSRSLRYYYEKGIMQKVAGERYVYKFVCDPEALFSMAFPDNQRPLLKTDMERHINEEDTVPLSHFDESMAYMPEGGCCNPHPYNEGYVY

ELF4, sequence (Q99607 whole entry): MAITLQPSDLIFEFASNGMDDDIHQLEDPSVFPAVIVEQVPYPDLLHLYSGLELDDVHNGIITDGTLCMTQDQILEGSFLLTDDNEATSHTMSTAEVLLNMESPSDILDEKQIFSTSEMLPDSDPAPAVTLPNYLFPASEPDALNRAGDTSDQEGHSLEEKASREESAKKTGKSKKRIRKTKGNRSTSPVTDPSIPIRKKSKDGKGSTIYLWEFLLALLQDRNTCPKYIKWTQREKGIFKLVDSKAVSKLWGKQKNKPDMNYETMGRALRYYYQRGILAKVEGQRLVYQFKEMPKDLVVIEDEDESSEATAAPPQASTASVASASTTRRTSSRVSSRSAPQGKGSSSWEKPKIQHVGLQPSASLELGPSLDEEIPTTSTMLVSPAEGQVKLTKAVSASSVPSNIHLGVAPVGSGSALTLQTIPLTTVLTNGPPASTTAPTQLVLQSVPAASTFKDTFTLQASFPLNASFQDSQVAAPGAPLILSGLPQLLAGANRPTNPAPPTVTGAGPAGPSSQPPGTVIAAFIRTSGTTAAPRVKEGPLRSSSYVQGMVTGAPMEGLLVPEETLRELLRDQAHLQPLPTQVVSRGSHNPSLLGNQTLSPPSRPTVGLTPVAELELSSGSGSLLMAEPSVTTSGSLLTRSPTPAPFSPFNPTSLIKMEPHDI
HSF1, sequence (Q00613 whole entry): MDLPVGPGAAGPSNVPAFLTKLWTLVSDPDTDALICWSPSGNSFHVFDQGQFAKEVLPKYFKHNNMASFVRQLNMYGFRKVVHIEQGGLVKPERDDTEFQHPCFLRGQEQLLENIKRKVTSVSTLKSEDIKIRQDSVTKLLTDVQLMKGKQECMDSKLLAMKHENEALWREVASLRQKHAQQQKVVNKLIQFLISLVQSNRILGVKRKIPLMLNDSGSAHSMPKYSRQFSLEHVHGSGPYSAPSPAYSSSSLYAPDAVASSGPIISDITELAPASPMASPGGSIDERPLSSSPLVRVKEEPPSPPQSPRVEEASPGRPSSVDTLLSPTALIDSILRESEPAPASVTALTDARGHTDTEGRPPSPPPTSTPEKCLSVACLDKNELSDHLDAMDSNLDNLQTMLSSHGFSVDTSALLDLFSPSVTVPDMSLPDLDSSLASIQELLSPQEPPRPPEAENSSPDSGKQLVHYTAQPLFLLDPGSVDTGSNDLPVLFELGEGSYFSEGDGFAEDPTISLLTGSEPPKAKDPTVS
ETV5, sequence (P41161 whole entry): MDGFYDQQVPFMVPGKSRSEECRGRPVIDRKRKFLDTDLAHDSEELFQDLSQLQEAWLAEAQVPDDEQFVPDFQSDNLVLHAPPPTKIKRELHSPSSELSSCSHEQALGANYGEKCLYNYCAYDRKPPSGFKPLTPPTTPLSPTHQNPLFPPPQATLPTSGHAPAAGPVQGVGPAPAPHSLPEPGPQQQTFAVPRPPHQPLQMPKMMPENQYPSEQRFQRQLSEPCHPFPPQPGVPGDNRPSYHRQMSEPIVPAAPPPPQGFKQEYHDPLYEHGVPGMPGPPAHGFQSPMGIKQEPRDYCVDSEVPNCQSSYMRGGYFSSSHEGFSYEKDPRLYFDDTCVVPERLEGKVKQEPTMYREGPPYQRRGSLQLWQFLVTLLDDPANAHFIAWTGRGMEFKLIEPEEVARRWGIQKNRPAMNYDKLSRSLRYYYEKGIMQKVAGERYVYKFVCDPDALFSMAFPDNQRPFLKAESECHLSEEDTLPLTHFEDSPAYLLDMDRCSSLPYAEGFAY
CRX, sequence (O43186 whole entry): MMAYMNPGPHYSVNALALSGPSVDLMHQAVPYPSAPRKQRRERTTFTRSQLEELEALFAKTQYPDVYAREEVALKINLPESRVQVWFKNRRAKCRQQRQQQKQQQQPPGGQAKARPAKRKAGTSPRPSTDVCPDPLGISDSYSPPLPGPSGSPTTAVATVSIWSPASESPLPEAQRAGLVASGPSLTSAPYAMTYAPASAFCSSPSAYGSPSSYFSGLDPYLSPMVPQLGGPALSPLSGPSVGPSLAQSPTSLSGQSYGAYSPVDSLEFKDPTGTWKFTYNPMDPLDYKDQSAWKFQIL

For AAAAGT, the binding signal is 1.02 fold enrichment (6-mer frequency, TF over GST control) in the assay with FLI1; 1.1 fold enrichment (6-mer frequency, TF over GST control) with ELK1; 1.08 fold enrichment (6-mer frequency, TF over GST control) in the assay with GABPA; 1.01 fold enrichment (6-mer frequency, TF over GST control) with ELF1; 1.1 fold enrichment (6-mer frequency, TF over GST control) with EHF; 1.06 fold enrichment (6-mer frequency, TF over GST control) with SPI1. In addition, the binding signal was 1.12 fold enrichment (6-mer frequency, TF over GST control) with SPIB; 1.06 fold enrichment (6-mer frequency, TF over GST control) with ELK3; 1.04 fold enrichment (6-mer frequency, TF over GST control) with FEV; 1.06 fold enrichment (6-mer frequency, TF over GST control) in the assay with ETV5; 1.06 fold enrichment (6-mer frequency, TF over GST control) in the assay with HSF1; 1.1 fold enrichment (6-mer frequency, TF over GST control) with SPIC. Moreover, the binding signal with ELF4 was 1.1 fold enrichment (6-mer frequency, TF over GST control); in the assay with ELK4, 1.24 fold enrichment (6-mer frequency, TF over GST control); with ETV2, 1.03 fold enrichment (6-mer frequency, TF over GST control); with ELF3, 1.12 fold enrichment (6-mer frequency, TF over GST control); in the assay with CRX it was 1.09 fold enrichment (6-mer frequency, TF over GST control); with ETV1, 1.13 fold enrichment (6-mer frequency, TF over GST control).
